Only a selection was taken, and hits are over-represented in it overall.
Cycloheximide cs: affects cycloheximide protein synthesis inhibition readout, counter-screen. actives 12% (n = 300,000). cell reporter, cycloheximide protein synthesis inhibition counterscreen. max response, %. AID 2314; in the data active means max response mostly above about 13%, no sharp cut-off; inactive means mostly below about 14%; further: read at 38.3 µM for the half of the compounds with a filed dose; 0% is about no effect
AMA1-RON2 inh: inhibitors of Plasmodium falciparum AMA1-RON2 interaction; AlphaScreen AMA1-biotinylated RON2 peptide binding; Potency, µM (top dose mostly 58.2 µM), without a hit: at the top dose activity change, negative = inhibition, hits mostly inhibitors; actives 0.2% (n = 360,000); AID 720542; active means well fitted inhibition curve with a large enough effect; inconclusive means small, poorly fitted or top-dose-only effect; inactive means no such curve, though single readings can be large or run the other way;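 further: potency means the concentration at half of the fitted maximal effect; 0% = vehicle wells and -100% = peptide control; nearly all actives have a fitted effect of over 45% in size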
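AMA1 (3D7) with his tag at 25 nM final met compounds first, then biotinylated RON2 peptide at 25 nM; detection used donor plus acceptor beads, 10 µg/mL apiece, read by AlphaScreen after 30 min at room temperature.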
MARV entry inh: inhibitors of Marburg virus binding or cell entry | Marburg virus pseudotyped entry inhibition, cell reporter | Potency, µM (highest dose often 37.8 µM), for the others: at the top dose activity change, negative = inhibition, most hits filed as inhibitors | actives 1.8% (n = 300,000) | AID 540276; calls by dose curve; tested in HEK293 cells; further: potency means the concentration at half of the fitted maximal effect; on the % scale 0 is the no-effect control and ±100 the full control effect
Lassa entry inh: inhibitors of Lassa virus binding or cell entry; Lassa virus pseudotype entry inhibition, cell reporter; actives 1.2% (n = 300,000); Potency, µM (top dose mostly 37.9 µM), for the others: top-dose activity change, negative = inhibition, actives largely listed as inhibitors; calls by dose curve; tested in HEK293 cells; further: potency means the concentration at half of the fitted maximal effect; on the % scale 0 is the no-effect control and ±100 the full control effect; nearly all actives have a fitted effect of over 50% in size
Shiga inhibitor: Shiga toxin inhibition | actives 9.2% (n = 290,000) | AID 2315 | inhibition, % at 38.7 µM | Vero cells, Shiga toxin protein synthesis inhibition reporter; in the data active means inhibition mostly above about 28%, no sharp cut-off; inactive means mostly below about 43%; further: 0% is about no effect
An asterisk follows results filed as active; [ ] = remark or other dose.

Results for COc1ccc(OC)c(-c2c3cc(O)c(=O)cc-3oc3cc(O)c(O)cc23)c1 ?
Cycloheximide cs: -5; AMA1-RON2 inh: 2µM*; MARV entry inh: 21µM*; Lassa entry inh: inconclusive; Shiga inhibitor: -3

Results for COC(=O)c1c(C)[nH]c(C(=O)/C=C/c2ccccc2F)c1C ?
Cycloheximide cs: 29*; AMA1-RON2 inh: -13%; MARV entry inh: inconclusive; Lassa entry inh: inconclusive; Shiga inhibitor: 62*

What do the screens show for `c1ccc2c(c1)[nH]c1c(NCC3CCCO3)ncnc12` (stereo not given)?
Cycloheximide cs: -4; AMA1-RON2 inh: 1%; MARV entry inh: inconclusive; Lassa entry inh: 0%; Shiga inhibitor: -5

What do the screens show for `CC1CCCCN1C(=O)Cn1nnc(-c2cccnc2)n1` (stereo not given)?
Cycloheximide cs: 2; AMA1-RON2 inh: 7%; MARV entry inh: 7%; Lassa entry inh: 2%; Shiga inhibitor: 12

Results for COc1ccc(NC(C)=O)cc1S(=O)(=O)Nc1ccc2c(c1)OCCO2 ?
Cycloheximide cs: 24*; AMA1-RON2 inh: 18%; MARV entry inh: 3%[46.1 µM]; Lassa entry inh: -13%; Shiga inhibitor: 17

What do the screens show for `O=C(CSc1n[nH]c(-c2cccnc2)n1)Nc1ccccc1[N+](=O)[O-]`?
Cycloheximide cs: -3; AMA1-RON2 inh: -21%; MARV entry inh: -9%[46.1 µM]; Lassa entry inh: -2%[46.1 µM]; Shiga inhibitor: 18

How did CC(=O)Oc1ccc(/C=C(\NC(=O)c2ccco2)C(=O)NCc2ccco2)cc1 do in these assays?
Cycloheximide cs: 1; AMA1-RON2 inh: -17%; MARV entry inh: 1%[46.1 µM]; Lassa entry inh: 22%; Shiga inhibitor: -6

Results for CCCCc1nc2cc(C(=O)N3CCCC3)ccc2o1 ?
Cycloheximide cs: 31*; AMA1-RON2 inh: -5%; Shiga inhibitor: 68*

Results for Cc1cccc(N2CCN(C(=O)c3cc4ccccc4oc3=O)CC2)c1C ?
Cycloheximide cs: 20*; AMA1-RON2 inh: -6%; Shiga inhibitor: 17

Results for Cc1ccc(-n2c(C)cc(C(=O)COc3cccnc3[N+](=O)[O-])c2C)cc1 ?
Cycloheximide cs: 43*; AMA1-RON2 inh: -27%; MARV entry inh: inconclusive; Lassa entry inh: inconclusive; Shiga inhibitor: 54*

Results for CSc1nsc(SCC(=O)Nc2ccc(O)c(C(=O)O)c2)n1 ?
Cycloheximide cs: -3; AMA1-RON2 inh: 0%; MARV entry inh: 2%[46.1 µM]; Lassa entry inh: 20%[46.1 µM]; Shiga inhibitor: 29

What do the screens show for `CCn1c(CNC(=O)c2ccc(OC)cc2)nnc1SCC(=O)Nc1cccc(C)c1`?
MARV entry inh: 25%[46.1 µM]; Lassa entry inh: 5%[46.1 µM]

Results for CCCCCC(=O)NNC(=O)Nc1ccccc1 ?
Cycloheximide cs: -4; AMA1-RON2 inh: 34%; MARV entry inh: -3%; Lassa entry inh: 9%; Shiga inhibitor: -15

What do the screens show for `Cc1cccc(NC(=O)Cn2cc(C(=O)C3CCCCC3)c3ccccc32)c1`?
MARV entry inh: inconclusive; Lassa entry inh: 1%[46.1 µM]

What do the screens show for `CCOC(=O)c1c(C)[nH]c(C)c1S(=O)(=O)NCC(=O)Nc1ccc(C)c(N(C)C)c1`?
Lassa entry inh: -12%[46.1 µM]

How did CC(=O)Nc1ccc(S(=O)(=O)N(C)CC(=O)N/N=C/c2ccncc2)cc1 do in these assays?
Cycloheximide cs: -9; AMA1-RON2 inh: -1%; MARV entry inh: 0%[46.1 µM]; Lassa entry inh: 1%; Shiga inhibitor: -1

How did CC(C)(C)c1cc(CCC(=O)NCC2CCCO2)cc(C(C)(C)C)c1O (stereo not given) do in these assays?
Cycloheximide cs: -3; AMA1-RON2 inh: 0%; MARV entry inh: 8%[46.1 µM]; Lassa entry inh: 30%[46.1 µM]; Shiga inhibitor: -11

How did O=C(Nc1cnn(Cc2ccc(Cl)cc2)c1)c1ccc([N+](=O)[O-])cc1 do in these assays?
Cycloheximide cs: -2; AMA1-RON2 inh: -3%; MARV entry inh: 11µM*; Lassa entry inh: inconclusive; Shiga inhibitor: -13

What do the screens show for `CC(Cc1cccs1)NC(=O)c1cccs1` (stereo not given)?
Cycloheximide cs: 33*; AMA1-RON2 inh: -5%; MARV entry inh: inconclusive; Lassa entry inh: -5%[46.1 µM]; Shiga inhibitor: 74*

How did CC(C)c1ccc(/C=C(\c2nc3ccccc3[nH]2)S(=O)(=O)c2ccccc2)cc1 do in these assays?
Cycloheximide cs: 18*; AMA1-RON2 inh: -22%; MARV entry inh: inconclusive; Lassa entry inh: inconclusive; Shiga inhibitor: 23

Results for COc1ccc(CNC(=O)c2cc(-c3ccc(OC)cc3)on2)cc1 ?
MARV entry inh: inconclusive; Lassa entry inh: -1%[46.1 µM]

What do the screens show for `C/C(CC(=O)Nc1cc(C)ccn1)=N\NC(=O)c1cccc(F)c1`?
Cycloheximide cs: 31*; AMA1-RON2 inh: 93%; MARV entry inh: inconclusive; Lassa entry inh: 0%[46.1 µM]; Shiga inhibitor: 110*

How did COc1cccc(/C=N/NC(=O)c2[nH]c(C)c(C(=O)N/N=C/c3cccc(OC)c3O)c2C)c1O do in these assays?
Cycloheximide cs: 40*; AMA1-RON2 inh: 28%; MARV entry inh: 8.9µM*; Lassa entry inh: inconclusive; Shiga inhibitor: 112

Results for CCN1CCN(c2cc3c(cc2F)c(=O)c(S(=O)(=O)c2cc(C)cc(C)c2)cn3CC)CC1 ?
Lassa entry inh: 4%[46.1 µM]

What do the screens show for `C1=NCCc2c1[nH]c1ccccc21`?
AMA1-RON2 inh: inconclusive; MARV entry inh: inconclusive; Lassa entry inh: 5µM*

Results for CCCc1cc(C(=O)Nc2nccs2)cs1 ?
Cycloheximide cs: 57*; AMA1-RON2 inh: 7%; MARV entry inh: inconclusive; Lassa entry inh: 43%[14.3 µM]; Shiga inhibitor: 60*

Source: PubChem (National Center for Advancing Translational Sciences (NCATS))
